Our source for the Potency values is PubChem BioAssay (NCATS).

The structures appear in SMILES notation. Results filed as inconclusive are left out. Entries that show only a call come without a potency. Activity calls are given as the source filed them. Calls follow the shape of the dose curve; as a rule, active = well fitted inhibition curve with a large enough effect; inconclusive = small, poorly fitted or top-dose-only effect; inactive = flat fitted curve, though single readings scatter.

Chain of Lysine-specific demethylase 5B (Homo sapiens) (Q9UGL1 whole entry, looked up): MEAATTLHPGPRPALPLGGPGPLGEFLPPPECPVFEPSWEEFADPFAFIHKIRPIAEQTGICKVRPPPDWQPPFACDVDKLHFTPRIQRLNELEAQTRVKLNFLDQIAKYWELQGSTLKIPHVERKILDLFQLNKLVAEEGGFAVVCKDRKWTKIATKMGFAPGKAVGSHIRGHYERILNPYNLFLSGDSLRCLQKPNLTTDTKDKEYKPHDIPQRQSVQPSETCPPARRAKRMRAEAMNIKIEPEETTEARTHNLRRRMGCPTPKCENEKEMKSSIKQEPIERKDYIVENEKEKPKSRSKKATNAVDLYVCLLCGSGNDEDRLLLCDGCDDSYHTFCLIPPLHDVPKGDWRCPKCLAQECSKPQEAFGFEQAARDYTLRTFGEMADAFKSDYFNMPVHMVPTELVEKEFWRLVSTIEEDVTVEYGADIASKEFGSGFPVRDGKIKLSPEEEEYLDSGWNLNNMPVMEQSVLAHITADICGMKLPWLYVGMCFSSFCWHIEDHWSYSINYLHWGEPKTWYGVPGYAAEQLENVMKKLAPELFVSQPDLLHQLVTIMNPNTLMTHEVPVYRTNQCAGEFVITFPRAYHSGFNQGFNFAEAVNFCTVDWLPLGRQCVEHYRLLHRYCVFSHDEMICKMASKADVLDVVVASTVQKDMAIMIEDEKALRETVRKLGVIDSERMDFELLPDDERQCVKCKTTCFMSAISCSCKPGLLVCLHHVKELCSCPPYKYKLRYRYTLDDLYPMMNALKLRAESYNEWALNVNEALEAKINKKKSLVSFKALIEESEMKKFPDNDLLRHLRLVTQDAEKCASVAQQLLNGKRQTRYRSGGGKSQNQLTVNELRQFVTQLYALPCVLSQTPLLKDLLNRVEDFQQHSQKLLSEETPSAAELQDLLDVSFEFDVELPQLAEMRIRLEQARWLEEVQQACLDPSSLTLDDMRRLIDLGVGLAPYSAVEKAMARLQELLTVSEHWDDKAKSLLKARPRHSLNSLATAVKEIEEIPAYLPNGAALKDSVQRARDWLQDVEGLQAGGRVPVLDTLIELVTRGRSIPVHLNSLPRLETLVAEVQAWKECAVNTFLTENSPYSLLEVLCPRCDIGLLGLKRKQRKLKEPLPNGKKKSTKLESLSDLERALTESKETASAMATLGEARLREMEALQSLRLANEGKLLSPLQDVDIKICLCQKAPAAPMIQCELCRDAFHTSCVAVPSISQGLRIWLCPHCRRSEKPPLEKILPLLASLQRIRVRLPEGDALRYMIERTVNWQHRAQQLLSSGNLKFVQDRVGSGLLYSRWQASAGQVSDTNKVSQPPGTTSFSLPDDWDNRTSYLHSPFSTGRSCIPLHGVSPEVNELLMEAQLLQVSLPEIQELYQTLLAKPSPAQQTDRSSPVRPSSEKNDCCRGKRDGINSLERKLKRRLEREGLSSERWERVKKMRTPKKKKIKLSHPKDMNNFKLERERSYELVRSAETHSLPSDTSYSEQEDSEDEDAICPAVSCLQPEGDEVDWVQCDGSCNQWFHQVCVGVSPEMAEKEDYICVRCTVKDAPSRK

The assay addresses Lysine-specific demethylase 5B (Homo sapiens) (UniProt Q9UGL1). Kind of assay: Optimization screen for KDM5B Histone Demethylases FDH coupled qHTS against the LOPAC library (AID 1347166). The following applies: KDM5B demethylation, FDH-coupled NADH fluorescence (FDH is formaldehyde dehydrogenase); series mostly up to 57.5 µM. From the text:
Assay Submitter (PI): Qin Yan, Ph.D. (Yale University) and Xiaodong Cheng, Ph.D. (MD Anderson)
This project was funded as part of the NCI NEXT Program and Chemical Biology Consortium (CBC)
The histone demethylases, KDM5A and KDM5B catalyze the demethylation of lysine 4 on histone H3 (H3K4me3/2). They
are overexpressed in a variety of cancers and have been implicated in cancer cell growth, metastasis, drug resistance, and tumor growth. KDM5A is amplified and overexpressed in breast and gastric cancer; and is translocated in leukemia. While KDM5B is highly expressed in human mammary tumors and breast cancer cell lines, but not in normal adult breast tissue. Moreover, knockdown of KDM5B leads to upregulation of tumor suppressor genes, including BRCA1. The goal of this project is to employ qHTS to identify selective small molecule inhibitors of KDM5A/B demethylase activity to better understand the role of KDM5 in cancer and to develop novel therapies.
We employed an FDH-coupled assay previously reported by Sakurai et al. to monitor in vitro KDM5 demethylase activity. Compounds showing dose response inhibition are re-acquired, validated, and tested for non-specific interference with the formaldehyde dehydrogenase (FDH) counterscreen. True inhibitors are validated using an AlphaLisa secondary screen, which employs an H3K4(me2-1)-specific antibody to monitor demethylation of a biotin-tagged H3K4(me3) peptide substrate. Inhibitors are profiled against KDM4A and KDM6A AlphaLisa counterscreens to determine level of demethylase specificity; and against the TruHits counterscreen to eliminate non-specific inhibitory activity on the AlphaLISA detection method. Selective inhibitors identified from the primary and secondary screening are tested in cells using immunofluorescence to monitor global H3K4 tri-methylation as a measure of KDM5A/B inhibition. This assay is run against the NCGC Lopac collection of about 1,200 compounds to evaluate its amenability to quantitative High Throughput Screening (qHTS) platform.
Early Translation Branch (ETB)
National Center for Advancing Translational Sciences (NCATS), Rockville, MD
National Institute of Health (NIH), Bethesda, Maryland
[1] Sakurai, M et al. A miniaturized screen for inhibitors of Jumonji histone demethylases. Mol Biosyst. 2010 Feb;6(2):357-64. doi: 10.1039/b912993f. Epub 2009 Oct 8.
1536-well Black, solid bottom, medium binding assay plate is purchased from Greiner Bio-one. The enzymes (KDM5B) and substrate (H3K4me3/2) are provided by the principal investigators. The buffer for this assay is composed of 50mM HEPES at pH 7.5 with 0.01% Tween-20.
FDH coupled qHTS protocol:
Three microliter enzyme mix (buffer + 200nM KDM5BDeltaAP final concentration) is dispensed into the assay plate using the BioRAPTR Flying Reagent Dispenser (FRD; Beckton-Dickenson). Compound (at various final concentration) and control solution is pin transferred to the assay plate using the Kalypsys 1536-pin tool apparatus. The assay plate is incubated for 10 min at room temperature followed by addition of 1uL substrate mix (buffer + 100uM ascorbic acid, 50uM ferrous ammonium sulfate, 12.5uM H3K4Me3, 25uM a-ketoglutarate, 0.25 mM NAD+, 0.25 U/mL formaldehyde dehydrogenase using the FRD yielding a total reaction volume of 4 uL. Initial fluorescence (Read1) is detected using the PerkinElmer ViewLux plate reader equipped with 340 nm excitation and 450 nm emission filters. The final fluorescence (Read2) signal is obtained after 30 min of room temperature incubation. Delta RFU is calculated (Read2 - Read1) and is used to generated dose response curves
(Quantitative high-throughput screening tests each substance at several concentrations.)
Take `Cc1scc2c1N(C(=O)CN1CCN(C)CC1)c1ccccc1NC2=O`: the Potency entry is “inactive”.

Take `NS(=O)(=O)c1cc2c(cc1Cl)NC(C1CC3C=CC1C3)NS2(=O)=O` (stereo not given): the Potency result is “inactive”. For the compound `C[N+](C)(C)CCOC(N)=O`, the Potency entry is “inactive”.

For `CCCNC(C)C(=O)Nc1ccccc1C` (stereo not given), the Potency entry is “inactive”. Turning to `CC(C(=O)O)c1ccc(CC2CCCC2=O)cc1` (stereo not given), the Potency entry was “inactive”. Next, `CC(C)NNC(=O)c1ccncc1`: “inactive”; `C[C@@H](O)[C@H]1C(=O)N2C(C(=O)O)=C(SCCN=CN)C[C@H]12`: “inactive”. Then `CCc1c(C)[nH]c2c1C(=O)C(CN1CCOCC1)CC2` (stereo not given), with “inactive”. Then `CCn1nc(C(=O)O)c(=O)c2cc3c(cc21)OCO3`, with “inactive”; and `COc1ccc([C@@H]2Sc3ccccc3N(CCN(C)C)C(=O)[C@@H]2OC(C)=O)cc1`, with “inactive”; and `CCCCNc1ccc(C(=O)OCCN(C)C)cc1`, with “inactive”. Turning to `NC(=O)c1cn(Cc2c(F)cccc2F)nn1`, the Potency result was “inactive”. Next, `FC(F)(F)c1ccccc1-n1ccnc1`: “inactive”; `CC[N+](C)(C)c1cccc(O)c1`: “inactive”; `OC(CCN1CCCCC1)(c1ccccc1)C1CCCCC1` (stereo not given): “inactive”.

With `COc1ccc(CN(CCN(C)C)c2ccccn2)cc1`, the Potency entry was “inactive”. Next, `COCCCC/C(=N\OCCN)c1ccc(C(F)(F)F)cc1`: “inactive”; `Cc1nnc(SCC2=C(C(=O)O)N3C(=O)[C@@H](NC(=O)Cn4cnnn4)[C@H]3SC2)s1`: “inactive”; `CCN(CC)CCNC(=O)c1ccc(NC(C)=O)cc1`: “inactive”. Then `CC(C)(Oc1ccc(CCNC(=O)c2ccc(Cl)cc2)cc1)C(=O)O`, with “inactive”; and `Cc1ccc(Cl)c(Nc2ccccc2C(=O)O)c1Cl`, with “inactive”. Next, `CCN(CC)CC(=O)Nc1c(C)cccc1C`: “inactive”.

For the compound `COc1cc2c(cc1OC)-c1cc(=Nc3c(C)cc(C)cc3C)n(C)c(=O)n1CC2`, the Potency result is “inactive”. Turning to `NC(N)=NC(=O)Cc1c(Cl)cccc1Cl`, the Potency entry was “inactive”. With `O=C(O)CN(CCOCCOCCN(CC(=O)O)CC(=O)O)CC(=O)O`, the Potency result is “inactive”.

As for `OCCN1CCN(CC/C=C2/c3ccccc3Sc3ccc(C(F)(F)F)cc32)CC1`, the Potency result is “inactive”.

As to `CN1CCN(C2=Nc3ccccc3Oc3ccc(Cl)cc32)CC1`, the Potency entry was “inactive”. Next, `O=C(O)CP(=O)(O)O`: “inactive”; `CCCCNc1c(C(=O)OCC)c(C)nc2c1cnn2CC`: “inactive”. Next, `CCN1CCc2nc(N)oc2CC1`: “inactive”. With `CNCCCN1c2ccccc2CCc2ccccc21`, the Potency entry was “inactive”. `CCCC(C(=O)OCCN(CC)CC)(c1ccccc1)c1ccccc1`: the Potency entry is “inactive”. Regarding `O=C(O)CN(CCN(CC(=O)O)CC(=O)O)CCN(CC(=O)O)CC(=O)O`, the Potency entry was “inactive”. Next, `O=C1NCN(c2ccccc2)C12CCN(CCCC(c1ccc(F)cc1)c1ccc(F)cc1)CC2`: “inactive”. With `CC(=O)Oc1cc(C(C)C)c(OCCN(C)C)cc1C`, the Potency entry was “inactive”. Next, `C[C@H](CS)C(=O)N1CCC[C@H]1C(=O)O`: “inactive”; `CCCCNC(=O)NS(=O)(=O)c1ccc(C)cc1`: “inactive”; `C[N+](C)(C)CCCCCCCCCC[N+](C)(C)C`: “inactive”. Then `CCn1ccnc1CC1COc2ccccc2O1` (stereo not given), with “inactive”; and `CN1C[C@H](C(=O)N[C@]2(C)O[C@@]3(O)[C@@H]4CCCN4C(=O)[C@H](Cc4ccccc4)N3C2=O)C[C@@H]2c3cccc4[nH]cc(c34)C[C@H]21`, with “inactive”.
